TLR9-MyD88 block: inhibitors of human TLR9-MyD88 binding; Q9NR96+Q99836; CHO BLA complementation TLR9-MyD88, CCF4 FRET ratio; inhibition, % at 4.98 µM; 340,000 compounds, 0.21% hits; AID 504734;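 active means inhibition above the mean over all tested compounds plus 3 SD, cut at about 21% in these data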;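 further: 0% = DMSO only wells and 100% = clavulanate BLA inhibitor control wells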
ABHD5-PLIN5 inh: ABHD5-PLIN5 protein interaction inhibition; 360,000 compounds, 0.78% hits; Q00G26+Q8WTS1; AID 602281; inhibition, % at 4 µM; Split G. princeps luciferase complementation, luminescence, 4 h;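 active means inhibition above the mean inhibition across every tested compound plus 3 SD, cut at about 22% in these data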;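 further: 0% = DMSO only wells and the 100% control is not disclosed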
NOD2 RIPK2 PPI: NOD2-RIPK2 protein interaction inhibition; O43353; CHO BLA complementation NOD2-RIPK2, CCF4 ratio; 360,000 compounds, 0.38% hits; AID 624267; inhibition, % at 4.98 µM; in the data active means inhibition above about 21%;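 further: 0% = vehicle only and 100% = reference blocker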
TLR4 MyD88 comp: inhibitors of human TLR4-MyD88 binding | O00206+Q99836 | HeLa CL3-4 TLR4/MyD88 BLA complementation, FRET ratio | inhibition, % at 8.4 µM | 200,000 compounds, 0.18% hits | AID 861; in the data active means inhibition above about 25%;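 further: 0% = vehicle and 100% = reference inhibitor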
Exocytosis inh: blocks lytic granule exocytosis | 360,000 compounds, 0.66% hits | inhibition, % at 10 µM | AID 651702 | TALL-104 LAMP-1 surface exposure, flow cytometry; cells stimulated with thapsigargin and PMA;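 active means inhibition above about 55%, limit read from the data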
Beta2AR agonist: agonists of human beta-2 adrenergic receptor inducing internalization. AID 504454. 340,000 compounds, 0.43% hits. response, % (concentration not given with the values). P07550. Am2.2-beta2AR cells, FAP receptor internalization, flow cytometry;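 active means response above a set limit, near 3 SD of response in nonfluorescent compounds, cut at about 42% in these data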
Active calls of the source: *; nt = no result shown. This is a sample that favours compounds with a hit; in the whole collection about 2% have one here.

SMILES	TLR9-MyD88 block	ABHD5-PLIN5 inh	NOD2 RIPK2 PPI	TLR4 MyD88 comp	Exocytosis inh	Beta2AR agonist
COc1cc(/C=C2/C(=O)NN(c3ccc(Cl)cc3)C2=O)ccc1OC(=O)c1ccco1	4	-3	-7	13	-2	10
CCCN1C(=O)/C(=C/c2ccc(C)o2)SC1=Nc1ccc(OCC)cc1	-8	8	-7	-5	70*	-1
CC(C)Cc1ccc(C(C)/C=C2/CCC(CN3CCCCC3)C2=O)cc1 (configuration not stated)	-1	23*	5	nt	48	25
CCOc1ccc2[nH]c(C(=O)N/N=C/c3ccc(OC)cc3)cc2c1	-7	-6	9	nt	28	52*
N#Cc1c(Nc2ccc(Cl)cc2)s[nH]c1=O	-6	13	10	nt	83*	6
COc1ccc(-c2nn(Cc3ccccc3)cc2C(=O)N2CCN(c3ncccn3)CC2)cc1	4	1	-10	nt	-2	-4
CC(C)CC(=O)/C=C/n1c(=S)oc2ccccc21	-16	3	-1	2	2	49*
C#CCOCCOCCOCCNc1nc(N2CCOCC2)nc(N2CCN(C(=O)CCCCCCCCCCNC(=O)[C@@H]([C@H](C)CC)n3cc(CCCCCN)nn3)CC2)n1	9	27*	-9	nt	-8	12
CN=c1scc(-c2ccccc2F)n1/N=C/c1ccc(O)c(O)c1O	7	-6	9	4	0	101*
COc1cc(C(=S)N2CCC(Cc3ccccc3)CC2)ccc1OCC(N)=O	-3	-7	0	nt	-1	-3
COc1ccc(CNC(=O)CCCOc2cc(=O)n(C)c3ccccc23)cc1	6	1	2	10	-1	-3
CC(=O)Nc1ccc(S(=O)(=O)N2CCC(NC(=O)C(Cc3cccn3C)NC(C)=O)CC2)cc1 (configuration not stated)	6	23*	-1	-16	6	11
CC1CCN(c2ccc3c(c2)S(=O)(=O)c2cccc(C(=O)NCc4cccc(F)c4)c2C3=O)CC1	10	-2	16	nt	11	-1
COc1ccccc1CNC(=O)C1(C)CCN1C(=O)Cc1ccc(-c2ccccc2)cc1 (configuration not stated)	nt	-15	5	nt	12	nt
OC(Cc1ccccc1Br)c1ncc(-c2ccc(Cl)cc2)[nH]1 (configuration not stated)	nt	-7	2	nt	4	nt
COc1ccc(C(=O)N=C2SC3CS(=O)(=O)CC3N2c2ccc(N(C)C)cc2)cc1OC (configuration not stated)	-15	-9	-5	nt	-8	54*
CN1CCN(CCCN2c3ccccc3Sc3ccc(Cl)cc32)CC1	-1	16	6	14	25	26
O=[N+]([O-])c1cccc(SSc2cccc([N+](=O)[O-])c2)c1	5	36*	0	nt	-4	3
O=C(NCCc1ccccc1)c1ccc2nc(-c3ccco3)c(-c3ccco3)nc2c1	-2	29*	1	9	-1	13
O=C(c1ccccc1)c1cc([N+](=O)[O-])ccc1N1CCOCC1	3	0	11	9	1	16
Cc1cc(NC2CCCC2)n2ncc(-c3ccccc3)c2n1	3	-4	5	nt	15	22
CC(C)(C)c1ccc(/C=C/C(=O)Nc2ccncc2)cc1	12	-8	13	2	3	10
CC1CC(=O)C(C(C2=C(O)CC(C)CC2=O)c2ccccc2)=C(O)C1 (configuration not stated)	-1	23*	2	nt	0	3
CC(C)(C)c1nn(-c2ccccc2)c2nc(Cl)c(C=O)cc12	-4	1	-2	-8	2	1

Screening data (PubChem BioAssay)
